According to PubChem BioAssay AID1159580 (chemical genetic matrix, 2015):
The campaign covered roughly 5,500 compounds. About 2,000 (36%) were called active. Not shown: some 18% with an inconclusive outcome. Rule as the data show it: active = normalized growth mostly below about 0.91 (no sharp cut-off); inconclusive = no clear call, values can overlap the other calls; inactive = mostly above about 0.92. The list shows a part of the results.

Test: chemical genetic growth profiling, strain panel (AID 1159580);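 also: tested at 20 µM; growth read once vehicle control cultures reached saturation at 30 °C; 1 = growth at the plate median or of vehicle wells; lower values mean less growth of the strain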
Conditions: S. cerevisiae deletion strains, growth OD

Measured: normalized growth

N[C@H](C(=O)O)c1cc(O)cc(O)c1
inactive: locus YAL040C, strain CLN3, stronger effect = lower value 0.975 | locus YCL061C, strain MRC1 (second series), stronger effect = lower value 0.995 | locus YDR363W, strain ESC2, stronger effect = lower value 0.949 | locus YER002W, strain NOP16, stronger effect = lower value 0.985 | locus YNL175C, strain NOP13, stronger effect = lower value 1.02 | locus YNL197C, strain WHI3, stronger effect = lower value 0.996 | locus YNL224C, strain SQS1, stronger effect = lower value 1.01 | locus YNL322C, strain KRE1, stronger effect = lower value 0.982 | locus YOR083W, strain WHI5 (second series), stronger effect = lower value 0.999 | locus YPL055C, strain LGE1, stronger effect = lower value 0.956 | locus YPL241C, strain CIN2, stronger effect = lower value 0.991

C[C@H]1O[C@H](OC2[C@@H](O)[C@@H](O)C(O)[C@H](O)[C@H]2O)[C@@H](N)C[C@@H]1N=C(N)C(=O)O (stereo partly specified)
inactive: locus YAL021C, strain ccr4, stronger effect = lower value 0.989 | locus YAL026C, strain drs2, stronger effect = lower value 0.995 | locus YAL030W, strain snc1, stronger effect = lower value 1 | locus YBL061C, strain skt5, stronger effect = lower value 0.996 | locus YBR009C, strain hhf1, stronger effect = lower value 1.05 | locus YBR023C, strain chs3, stronger effect = lower value 0.99 | locus YBR171W, strain sec66, stronger effect = lower value 0.911 | locus YBR231C, strain swc5, stronger effect = lower value 0.999 | locus YBR279W, strain paf1, stronger effect = lower value 0.986 | locus YCL011C, strain gbp2, stronger effect = lower value 0.979 | locus YCL016C, strain dcc1, stronger effect = lower value 1 | locus YCL061C, strain MRC1, stronger effect = lower value 0.999 | locus YCL069W, strain vba3, stronger effect = lower value 1 | locus YCR088W, strain abp1, stronger effect = lower value 0.983 | locus YDL005C, strain med2, stronger effect = lower value 0.986 | locus YDL040C, strain nat1, stronger effect = lower value 0.992 | locus YDR001C, strain nth1, stronger effect = lower value 0.985 | locus YDR069C, strain doa4, stronger effect = lower value 0.999 | locus YDR137W, strain rgp1, stronger effect = lower value 0.937 | locus YDR159W, strain sac3, stronger effect = lower value 0.993 | locus YDR195W, strain ref2 1.02 | locus YDR297W, strain sur2, stronger effect = lower value 0.988 | locus YDR334W, strain swr1, stronger effect = lower value 0.965 | locus YDR335W, strain msn5, stronger effect = lower value 0.975 | locus YDR392W, strain spt3, stronger effect = lower value 0.882 | locus YEL003W, strain gim4, stronger effect = lower value 0.981 | locus YEL037C, strain rad23, stronger effect = lower value 0.994 | locus YEL061C, strain CIN8 (second series), stronger effect = lower value 0.993 | locus YER015W, strain faa2, stronger effect = lower value 0.995 | locus YER016W, strain bim1, stronger effect = lower value 0.991 | locus YER111C, strain swi4, stronger effect = lower value 0.995 | locus YER155C, strain BEM2 (second series), stronger effect = lower value 1.02 | locus YFR010W, strain ubp6, stronger effect = lower value 0.979 | locus YGL167C, strain pmr1, stronger effect = lower value 0.986 | locus YGL173C, strain kem1, stronger effect = lower value 0.994 | locus YGL227W, strain vid30, stronger effect = lower value 1 | locus YGL240W, strain doc1, stronger effect = lower value 1.01 | locus YGL253W, strain hxk2, stronger effect = lower value 0.994 | locus YHR013C, strain ard1, stronger effect = lower value 0.947 | locus YHR027C, strain rpn1, stronger effect = lower value 0.982 | locus YHR030C, strain SLT2, stronger effect = lower value 0.951 | locus YHR079C, strain IRE1, stronger effect = lower value 0.964 | locus YHR142W, strain chs7, stronger effect = lower value 0.927 | locus YJL092W, strain hpr5, stronger effect = lower value 0.974 | locus YJL095W, strain BCK1 (second series), stronger effect = lower value 0.992 | locus YJL095W, strain BCK1, stronger effect = lower value 0.969 | locus YJL115W, strain asf1, stronger effect = lower value 0.974 | locus YJL129C, strain trk1, stronger effect = lower value 0.921 | locus YJL154C, strain vps35, stronger effect = lower value 0.995 | locus YJL164C, strain tpk1, stronger effect = lower value 0.97 | locus YJL166W, strain qcr8, stronger effect = lower value 0.99 | locus YJL187C, strain SWE1, stronger effect = lower value 0.992 | locus YJR066W, strain TOR1, stronger effect = lower value 0.928 | locus YKL160W, strain elf1, stronger effect = lower value 0.957 | locus YKR026C, strain gcn3, stronger effect = lower value 0.997 | locus YKR091W, strain srl3, stronger effect = lower value 0.991 | locus YLL001W, strain dnm1, stronger effect = lower value 0.986 | locus YLL026W, stronger effect = lower value 0.989 | locus YLL041C, strain sdh2, stronger effect = lower value 0.977 | locus YLR027C, strain aat2, stronger effect = lower value 0.978 | locus YLR113W, strain HOG1, stronger effect = lower value 0.983 | locus YLR221C, strain rsa3, stronger effect = lower value 0.962 | locus YLR258W, strain gsy2, stronger effect = lower value 1.01 | locus YLR262C, strain YPT6 (second series), stronger effect = lower value 0.912 | locus YLR320W, strain mms22, stronger effect = lower value 0.967 | locus YLR342W, strain FKS1, stronger effect = lower value 0.993 | locus YLR357W, strain rsc2, stronger effect = lower value 1.01 | locus YLR370C, strain arc18, stronger effect = lower value 0.981 | locus YLR384C, strain iki3, stronger effect = lower value 1 | locus YML120C, strain ndi1, stronger effect = lower value 0.959 | locus YMR058W, strain fet3, stronger effect = lower value 0.988 | locus YMR125W, strain sto1, stronger effect = lower value 0.984 | locus YMR129W, stronger effect = lower value 1 | locus YMR205C, strain PFK2, stronger effect = lower value 1.04 | locus YMR231W, strain pep5, stronger effect = lower value 1.01 | locus YNL071W, strain lat1, stronger effect = lower value 0.963 | locus YNL183C, strain NPR1, stronger effect = lower value 0.944 | locus YNL209W, strain ssb2, stronger effect = lower value 0.989 | locus YNL248C, strain rpa49, stronger effect = lower value 0.933 | locus YNL322C, strain KRE1 (second series), stronger effect = lower value 0.983 | locus YNR049C, strain mso1, stronger effect = lower value 0.986 | locus YOR001W, strain rrp6, stronger effect = lower value 0.923 | locus YOR070C, strain gyp1, stronger effect = lower value 0.987 | locus YOR080W, strain dia2, stronger effect = lower value 0.984 | locus YOR083W, strain WHI5, stronger effect = lower value 0.934 | locus YOR106W, strain vam3, stronger effect = lower value 0.94 | locus YOR231W, strain MKK1, stronger effect = lower value 0.97 | locus YOR265W, strain rbl2, stronger effect = lower value 0.989 | locus YOR270C, strain vph1, stronger effect = lower value 0.924 | locus YOR290C, strain snf2, stronger effect = lower value 0.927 | locus YPL051W, strain arl3, stronger effect = lower value 0.964 | locus YPL078C, strain atp4, stronger effect = lower value 0.951 | locus YPL106C, strain sse1, stronger effect = lower value 0.971 | locus YPL240C, strain hsp82, stronger effect = lower value 0.97 | locus YPL256C, strain CLN2, stronger effect = lower value 0.98
